Records with an inconclusive call do not appear. A call without a number means that no potency is given here. Activity calls are given as the source filed them. Calls come from the whole dose curve; as a rule, active = well fitted activation curve with a large enough effect; inconclusive = small, poorly fitted or top-dose-only effect; inactive = no such curve, though single readings can be large or run the other way.
Assay: qHTS for Activators of Parkin Expression: LOPAC Validation Assay (FLuc Reporter) (AID 720573)
Settings: Cell line, PRKN promoter firefly luciferase reporter; series mostly up to 46.1 µM
How it was run: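 Readout is FLuc luminescence from neuronal reporter cells (Parkin promoter, FLuc plus NLuc) after 24 h compound exposure in dose response. Values normalized to neutral DMSO and positive-control compounds.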

Row | SMILES | Potency
1 | O=C(O)c1ccccc1Nc1cccc(OCc2ccc3ccccc3n2)c1 | inactive
2 | CCCCCCCC/C=C\CCCCCCCC(=O)NCCc1ccc(O)c(O)c1 | inactive
3 | CC(=O)[C@H]1CCC2C3CC=C4C[C@@H](OS(=O)(=O)O)CC[C@]4(C)C3CC[C@@]21C (some centres undefined) | inactive
4 | NC(=O)CC[C@H](N)C(=O)O | inactive
5 | Cc1nc(N=Nc2cc(S(=O)(=O)O)c3cc([N+](=O)[O-])cc(S(=O)(=O)O)c3c2)c(COP(=O)(O)O)c(C=O)c1O | inactive
6 | O=C1NC(=O)c2cc(Nc3ccccc3)c(Nc3ccccc3)cc21 | inactive
7 | COc1ccccc1N1CCN(CCCCN2C(=O)c3ccccc3C2=O)CC1 | inactive
8 | CCCCCCCCCC[Si](C)(C)CCC(=O)NC(Cc1ccc(C)cc1)c1ccccc1 (centres undefined) | inactive
9 | O=c1[nH]c(=O)c2nc3ccccc3nc2[nH]1 | inactive
10 | C[C@](Cc1ccc(O)c(O)c1)(NN)C(=O)O | inactive
11 | C[C@]12C=CC(=O)C=C1CC[C@@H]1C2=CC[C@]2(C)[C@@H](C(=O)CN3CCN(c4cc(N5CCCC5)nc(N5CCCC5)n4)CC3)CC[C@@H]12 | inactive
12 | Cc1ccccc1/C=C/C1=NCCN1 | inactive
13 | NC1(C(=O)O)CCCCC1 | inactive
14 | COC(=O)C1=C(C)NC(C)=C([N+](=O)[O-])C1c1ccccc1C(F)(F)F (centres undefined) | inactive
15 | O=C(O)Cc1c[nH]c2ccc(O)cc12 | inactive
16 | CCCn1c(=O)c2[nH]c(-c3ccc(S(=O)(=O)O)cc3)nc2n(CCC)c1=O | inactive
17 | [Li+] | inactive
18 | NC[C@@H]1O[C@H](c2ccccc2)Cc2c1ccc(O)c2O | inactive
19 | COc1cc([C@@H]2c3cc4c(cc3[C@H](O)C3COC(=O)[C@@H]32)OCO4)cc(OC)c1OC (some centres undefined) | inactive

Source: PubChem BioAssay (NCATS)
